A number with no mark means an inactive call. The source made the active and inactive calls. The rule behind the calls is not given here.
Test: Bcl-B/Puma-BH3 peptide binding displacement, dose response, counter-screen for TR3-derived Bcl-B inhibitor project, biochemical, fluorescence polarization (AID 1245)
Conditions: Bcl-B/FITC-Puma-BH3 fluorescence polarization binding

Structure (SMILES) | EC50
Cc1cc(C)nc(/N=C(/N)Nc2cccc(N)c2)n1 | > 25 µM
Cc1ccc(C)n1-c1ccc(Br)cc1C(=O)O | 1 µM (active)

Source: PubChem BioAssay AID1245 (Sanford-Burnham Center for Chemical Genomics, 2008)
